Assay [1] has as its target mouse Estrogen Receptor alpha (Era), Esr1 (gene 13982) (UniProt P19785). Kind of assay: NVS_NR_mERa: NovaScreen (NVS) Nuclear Receptor Binding Assay for mouse Estrogen Receptor alpha (Era) (AID 2283378).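 Note: hit means loss of bound radioligand signal relative to DMSO.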 The method, boiled down: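 Measurements come from scintillation counting after filtration, taken 18 hours after chemicals were added to a cell-free mouse Era preparation with radioligand. Screening was duplicate at 25 uM, with concurrent positive and negative controls and confirmatory concentration series for actives.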

Assay [2] concerns the target Estrogen receptor (Homo sapiens) (UniProt P03372). Kind of assay: OT_ERa_GFPERaERE_0480: Odyssey Thera (OT) 8-hour HeLa Transcription Induction Assay for Estrogen Receptor (AID 2283381; active = hit-call score of the fitted dose curve at least 0.9, where 1 is the maximum; inactive = score below 0.9). The method, boiled down:
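Fluorescent reporter signal, imaged by microscopy and scored with image-analysis algorithms, was taken 8 h after chemical dosing of HeLa cells; activity was fitted upward relative to DMSO.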

Assay [3] has the same target. Kind of assay: OT_ERa_GFPERaERE_0120: Odyssey Thera (OT) 2-hour HeLa Transcription Induction Assay for Estrogen Receptor (AID 2283382). The method, boiled down:
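HeLa, 384-well, 2 h chemical exposure; GFP reporter induction (ERE), fluorescence microscopy; high content image analysis; positive fitting direction vs DMSO.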

Assay [4] deals with Estrogen receptor beta (Homo sapiens) (UniProt Q92731). Kind of assay: OT_ER_ERbERb_1440: Odyssey Thera (OT) 24-hour HEK293T Protein-Complementation Assay for Estrogen Receptor-beta/-beta Homodimer (AID 2283380).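 Note: scored as signal increase over DMSO baseline for both agonists and antagonists.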 The method, boiled down: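 HEK293T cells stably expressing ER beta LBD (aa 310-547) homodimer fragment-complementation reporter, dosed 24 h. Cells formaldehyde-fixed, Draq5-stained; gain in nuclear (agonist) or nuclear plus cytoplasmic (antagonist) fluorescence versus DMSO read by laser scanning cytometry.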
Chain of Estrogen receptor beta (Homo sapiens) (Q92731 whole entry, looked up, the tested form may be a part): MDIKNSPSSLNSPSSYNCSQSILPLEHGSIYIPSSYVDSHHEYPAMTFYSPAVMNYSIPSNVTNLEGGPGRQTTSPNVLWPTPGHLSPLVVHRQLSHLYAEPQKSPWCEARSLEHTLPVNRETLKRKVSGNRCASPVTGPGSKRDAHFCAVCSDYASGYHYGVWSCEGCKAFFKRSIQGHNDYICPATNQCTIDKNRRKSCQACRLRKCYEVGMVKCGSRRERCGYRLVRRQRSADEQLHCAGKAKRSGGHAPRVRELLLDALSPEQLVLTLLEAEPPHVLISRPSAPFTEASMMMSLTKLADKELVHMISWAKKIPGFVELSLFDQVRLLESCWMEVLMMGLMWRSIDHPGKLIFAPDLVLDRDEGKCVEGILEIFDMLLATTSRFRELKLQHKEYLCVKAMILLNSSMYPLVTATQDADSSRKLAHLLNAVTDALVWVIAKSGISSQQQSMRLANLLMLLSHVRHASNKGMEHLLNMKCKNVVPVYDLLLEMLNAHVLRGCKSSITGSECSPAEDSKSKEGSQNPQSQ

Assay [5] deals with Bile acid receptor (Homo sapiens) (UniProt Q96RI1). Kind of assay: OT_FXR_FXRSRC1_0480: Odyssey Thera (OT) 8-hour HEK293T Protein-Complementation Assay for Farnesoid X receptor/SRC-1 Co-activator (AID 2283383). The method, boiled down:
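Human kidney HEK293T cells carried FXR/SRC-1 fragment-complementation constructs. Compounds were added and incubated 8 h. Reporter reassembly upon receptor–co-activator interaction was then quantified by fluorescence, with curves fitted in the positive direction relative to DMSO.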

Assay [6] has the same target. Kind of assay: OT_FXR_FXRSRC1_1440: Odyssey Thera (OT) 24-hour HEK293T Protein-Complementation Assay for Farnesoid X receptor/SRC-1 Co-activator (AID 2283384). The method, boiled down: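 Compounds are applied to human kidney HEK293T cells expressing bait and prey fused to reporter protein fragments; after 24 h, reconstituted reporter fluorescence is measured. Activity is fitted as signal gain over DMSO.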

The target in assay [7] is Retinoic acid receptor RXR-alpha (Homo sapiens) (UniProt P19793). Kind of assay: OT_NURR1_NURR1RXRa_0480: Odyssey Thera (OT) 8-hour HEK293T Protein Complementation Assay for Nurr1/retinoid X receptor (RXR) (AID 2283385). The method, boiled down: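 8 h compound exposure, HEK293T; Nurr1/RXRα fragment complementation; fluorescence intensity; positive fitting direction vs DMSO baseline.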
Chain of Retinoic acid receptor RXR-alpha (Homo sapiens) (P19793 whole entry, looked up, the tested form may be a part): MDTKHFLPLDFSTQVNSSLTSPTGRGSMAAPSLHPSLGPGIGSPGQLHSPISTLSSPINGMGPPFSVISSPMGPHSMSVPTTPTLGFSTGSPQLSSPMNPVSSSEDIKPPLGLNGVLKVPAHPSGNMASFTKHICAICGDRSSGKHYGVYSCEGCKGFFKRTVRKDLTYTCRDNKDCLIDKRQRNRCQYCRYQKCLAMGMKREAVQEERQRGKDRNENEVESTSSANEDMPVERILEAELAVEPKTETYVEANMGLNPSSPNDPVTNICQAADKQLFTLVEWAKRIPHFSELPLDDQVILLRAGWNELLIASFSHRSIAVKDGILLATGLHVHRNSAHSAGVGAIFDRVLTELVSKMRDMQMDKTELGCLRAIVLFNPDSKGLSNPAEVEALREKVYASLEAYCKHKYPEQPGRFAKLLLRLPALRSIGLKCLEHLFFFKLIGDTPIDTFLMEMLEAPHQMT

In assay [8] the target is Peroxisome proliferator-activated receptor gamma (Homo sapiens) (UniProt P37231). Kind of assay: NVS_NR_hPPARg: NovaScreen (NVS) Nuclear Receptor Binding Assay for human Peroxisome Proliferator-activated Receptor gamma (PPARg) (AID 2283370). The method, boiled down: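 Extracted receptor protein, cell-free; compound incubated 2 h then fluorescence polarization read. Baseline: DMSO. Actives from 25 uM duplicate screen re-run across concentrations.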
Chain of Peroxisome proliferator-activated receptor gamma (Homo sapiens) (P37231 whole entry, looked up): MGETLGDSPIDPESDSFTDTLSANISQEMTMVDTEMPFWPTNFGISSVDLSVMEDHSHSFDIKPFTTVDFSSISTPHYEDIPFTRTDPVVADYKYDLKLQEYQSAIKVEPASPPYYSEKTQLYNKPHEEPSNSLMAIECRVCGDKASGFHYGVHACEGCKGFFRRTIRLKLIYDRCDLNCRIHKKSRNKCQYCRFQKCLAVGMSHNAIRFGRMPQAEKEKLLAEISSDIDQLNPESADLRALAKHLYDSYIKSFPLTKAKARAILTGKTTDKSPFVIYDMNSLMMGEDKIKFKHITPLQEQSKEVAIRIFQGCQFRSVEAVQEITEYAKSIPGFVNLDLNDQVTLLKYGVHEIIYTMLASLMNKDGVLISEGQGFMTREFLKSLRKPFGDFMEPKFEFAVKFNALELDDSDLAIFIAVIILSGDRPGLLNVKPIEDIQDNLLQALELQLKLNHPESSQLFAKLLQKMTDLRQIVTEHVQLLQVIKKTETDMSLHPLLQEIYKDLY

Assay [9] addresses human Dopamine Transporter (DAT), SLC6A3 (gene 6531) (UniProt Q01959). Kind of assay: NVS_TR_hDAT: NovaScreen (NVS) Transporter Assay for human Dopamine Transporter (DAT) (AID 2283374).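 Note: activity means loss of bound radioligand signal relative to DMSO.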 The method, boiled down: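 Cell-free radioligand displacement binding at human DAT, 1 h after dosing, with filtration and scintillation counting. Primary screen in duplicate at 25 uM, actives then in concentration series. Loss of bound signal versus DMSO scored.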

Assay [10] addresses Agonist Androgen Response Element (ARE), AR (gene 367) (UniProt P10275). Kind of assay: OT_AR_ARELUC_AG_1440: Odyssey Thera (OT) 24-hour CHO-K1 Luciferase Assay for Agonist Androgen Response Element (ARE) (AID 2283379). The method, boiled down:
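CHO-K1 cells carrying an ARE-driven luciferase reporter were exposed to compounds for 24 h. Luminescence was then read after adding a D-luciferin/ATP mix, and activity was scored as a gain in signal over DMSO vehicle.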

Assay [11] deals with human Norepinephrine Transporter (NET), SLC6A2 (gene 6530) (UniProt P23975). Kind of assay: NVS_TR_hNET: NovaScreen (NVS) Transporter Assay for human Norepinephrine Transporter (NET) (AID 2283377). The essentials: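 Cell-free radioligand binding using CHO-derived membrane protein expressing human NET, read by filter scintillation counting 1 h after dosing; loss of signal vs DMSO. Initial duplicate screen at 25 uM, actives retested in concentration series.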

In assay [12] the target is human Serotonin Transporter (SERT), SLC6A4 (gene 6532) (UniProt P31645). Kind of assay: NVS_TR_hSERT: NovaScreen (NVS) Transporter Assay for human Serotonin Transporter (SERT) (AID 2283372). The method, boiled down: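 Radioligand binding to native SERT in human platelet membranes, read by filter-based scintillation counting 1 h after dosing. Primary screen in duplicate at 25 uM; actives followed up in concentration series; loss of signal versus DMSO baseline.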
Chain of human Serotonin Transporter (SERT), SLC6A4 (gene 6532) (P31645 whole entry, looked up): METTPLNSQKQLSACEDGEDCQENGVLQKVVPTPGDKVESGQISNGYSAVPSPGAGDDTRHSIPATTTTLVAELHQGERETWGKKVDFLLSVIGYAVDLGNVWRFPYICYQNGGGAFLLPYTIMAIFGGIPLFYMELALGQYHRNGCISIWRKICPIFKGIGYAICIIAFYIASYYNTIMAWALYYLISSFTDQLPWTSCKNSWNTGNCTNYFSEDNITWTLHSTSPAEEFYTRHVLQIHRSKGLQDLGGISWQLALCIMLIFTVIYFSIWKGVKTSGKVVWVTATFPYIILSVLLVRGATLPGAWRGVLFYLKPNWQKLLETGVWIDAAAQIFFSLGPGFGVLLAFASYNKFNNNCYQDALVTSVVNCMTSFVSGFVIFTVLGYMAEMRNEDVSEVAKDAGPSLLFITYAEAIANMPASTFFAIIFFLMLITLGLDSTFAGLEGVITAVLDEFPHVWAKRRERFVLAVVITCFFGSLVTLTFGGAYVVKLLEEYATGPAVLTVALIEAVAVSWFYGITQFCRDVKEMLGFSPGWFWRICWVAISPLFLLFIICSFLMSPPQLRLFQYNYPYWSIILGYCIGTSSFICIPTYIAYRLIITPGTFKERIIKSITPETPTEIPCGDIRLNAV

Values joined by “and” are separate entries in the source; they are usually repeats but may differ in a detail not shown here. Equal entries are not always repeated. Records with an inconclusive call do not appear. Active and inactive are the calls of the source. Rule for the calls, unless noted: active = hit-call score of the fitted dose curve at least 0.9, where 1 is the maximum; inconclusive = response in the unintended direction; inactive = score below 0.9.

Chain of Bile acid receptor (Homo sapiens) (Q96RI1 whole entry, looked up, the tested form may be a part): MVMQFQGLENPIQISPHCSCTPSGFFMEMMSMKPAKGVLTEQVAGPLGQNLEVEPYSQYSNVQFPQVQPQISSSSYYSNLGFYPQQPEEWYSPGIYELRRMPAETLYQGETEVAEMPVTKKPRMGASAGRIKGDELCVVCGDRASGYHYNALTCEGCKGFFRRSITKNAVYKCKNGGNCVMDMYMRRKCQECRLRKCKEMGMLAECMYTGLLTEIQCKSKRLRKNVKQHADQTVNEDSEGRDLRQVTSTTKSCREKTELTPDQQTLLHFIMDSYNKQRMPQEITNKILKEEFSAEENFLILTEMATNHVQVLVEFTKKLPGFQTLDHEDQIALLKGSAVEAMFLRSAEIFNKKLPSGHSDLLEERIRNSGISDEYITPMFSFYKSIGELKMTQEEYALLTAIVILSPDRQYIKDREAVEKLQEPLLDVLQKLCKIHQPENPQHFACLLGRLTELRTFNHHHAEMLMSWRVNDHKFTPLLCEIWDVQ
Chain of Estrogen receptor (Homo sapiens) (P03372 whole entry, looked up): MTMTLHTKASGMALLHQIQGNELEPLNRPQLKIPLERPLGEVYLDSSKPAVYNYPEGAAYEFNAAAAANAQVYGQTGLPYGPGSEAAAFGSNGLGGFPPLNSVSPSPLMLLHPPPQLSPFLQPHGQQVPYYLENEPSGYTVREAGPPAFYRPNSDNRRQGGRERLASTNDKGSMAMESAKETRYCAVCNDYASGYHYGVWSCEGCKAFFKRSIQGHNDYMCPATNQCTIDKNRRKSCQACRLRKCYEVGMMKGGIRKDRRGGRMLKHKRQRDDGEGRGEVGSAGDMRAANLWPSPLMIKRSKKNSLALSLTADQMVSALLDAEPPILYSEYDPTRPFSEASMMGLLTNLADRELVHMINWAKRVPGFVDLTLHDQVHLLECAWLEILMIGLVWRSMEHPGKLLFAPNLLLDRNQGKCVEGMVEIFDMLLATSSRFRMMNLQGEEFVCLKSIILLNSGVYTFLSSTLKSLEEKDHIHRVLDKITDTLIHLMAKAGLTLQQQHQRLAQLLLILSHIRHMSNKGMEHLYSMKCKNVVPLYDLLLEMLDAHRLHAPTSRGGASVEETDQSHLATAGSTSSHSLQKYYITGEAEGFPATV
Chain of mouse Estrogen Receptor alpha (Era), Esr1 (gene 13982) (P19785 whole entry, looked up): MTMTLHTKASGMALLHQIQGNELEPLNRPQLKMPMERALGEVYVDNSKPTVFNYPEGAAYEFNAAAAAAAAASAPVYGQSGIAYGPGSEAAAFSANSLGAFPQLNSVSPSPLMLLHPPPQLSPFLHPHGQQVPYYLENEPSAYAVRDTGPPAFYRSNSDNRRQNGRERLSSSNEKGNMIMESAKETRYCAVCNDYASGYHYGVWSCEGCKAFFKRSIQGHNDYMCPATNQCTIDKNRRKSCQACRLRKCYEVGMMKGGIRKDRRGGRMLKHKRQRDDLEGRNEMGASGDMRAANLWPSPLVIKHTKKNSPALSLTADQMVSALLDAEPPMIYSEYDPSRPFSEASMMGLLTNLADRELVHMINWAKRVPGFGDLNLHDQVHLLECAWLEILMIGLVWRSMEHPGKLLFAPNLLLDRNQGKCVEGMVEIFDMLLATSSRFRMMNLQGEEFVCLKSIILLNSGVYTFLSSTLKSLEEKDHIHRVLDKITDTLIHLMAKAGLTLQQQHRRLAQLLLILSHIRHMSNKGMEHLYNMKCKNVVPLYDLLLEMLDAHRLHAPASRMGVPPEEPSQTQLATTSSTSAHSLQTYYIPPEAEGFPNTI
Chain of Agonist Androgen Response Element (ARE), AR (gene 367) (P10275 whole entry, looked up): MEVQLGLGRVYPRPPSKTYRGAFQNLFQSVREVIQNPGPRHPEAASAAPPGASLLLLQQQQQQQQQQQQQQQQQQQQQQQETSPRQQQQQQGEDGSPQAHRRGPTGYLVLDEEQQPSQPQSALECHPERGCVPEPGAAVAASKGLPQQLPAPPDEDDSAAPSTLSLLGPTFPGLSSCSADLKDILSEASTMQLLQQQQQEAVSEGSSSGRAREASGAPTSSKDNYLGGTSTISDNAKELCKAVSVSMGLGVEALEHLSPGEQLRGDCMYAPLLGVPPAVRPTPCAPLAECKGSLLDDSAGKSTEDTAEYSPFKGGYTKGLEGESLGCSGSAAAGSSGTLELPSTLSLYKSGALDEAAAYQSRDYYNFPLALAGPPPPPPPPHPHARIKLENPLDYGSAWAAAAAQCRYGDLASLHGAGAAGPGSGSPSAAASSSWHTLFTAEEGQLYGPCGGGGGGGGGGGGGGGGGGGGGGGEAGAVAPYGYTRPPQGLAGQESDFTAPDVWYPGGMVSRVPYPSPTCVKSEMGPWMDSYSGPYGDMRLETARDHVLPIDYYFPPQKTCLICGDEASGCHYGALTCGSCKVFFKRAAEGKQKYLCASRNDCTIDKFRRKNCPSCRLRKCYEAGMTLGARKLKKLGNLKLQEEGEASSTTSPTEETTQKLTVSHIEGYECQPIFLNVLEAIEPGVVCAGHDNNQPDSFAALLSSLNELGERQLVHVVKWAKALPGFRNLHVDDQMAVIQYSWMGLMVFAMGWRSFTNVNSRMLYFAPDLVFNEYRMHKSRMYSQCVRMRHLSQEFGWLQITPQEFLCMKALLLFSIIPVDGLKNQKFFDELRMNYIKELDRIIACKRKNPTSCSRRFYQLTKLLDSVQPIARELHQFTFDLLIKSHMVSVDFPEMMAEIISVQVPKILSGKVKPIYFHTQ

Turning to `OC1CCCCC1`, the outcome in assay [1], in [2] and in assay [3] was inactive.

Turning to `COc1ccc([N+](=O)[O-])cc1N`, the molecule was classed as inactive in [4], in assay [2], in assay [3], in assay [5], in assay [6] and in assay [7].

As to `CC1=C(/C=C/C(C)=C/C=C/C(C)=C/C(=O)O)C(C)(C)CCC1`, the result in assay [8], in assay [2] and in assay [3] was inactive. The AC50 – broadly, the midpoint of the concentration-response curve, whichever way the signal moves – in [9] is 6.66 µM (active).

As for `N#C[C@@H]1CC(F)(F)CN1C(=O)CNC1CC2CCC(C1)N2c1ncccn1` (stereo not given in full), the molecule was called inactive in [10], in assay [4], in [2], in assay [3], in assay [6] and in assay [7].

Take `CN(C)C=O`: the molecule was classed as inactive in [8], in [4], in assay [2], in assay [3], in assay [5] and in assay [6]. In assay [7], the molecule was classed as inactive.

As to `CN1CCN(c2ccccc2/C=C2\SCCN(c3ccc(Cl)c(Cl)c3)C2=O)CC1`, the molecule was called inactive in [8] and in [4]. Also, the AC50 in assay [2] was 19.5 µM (active); in assay [3] it was 68.3 µM (active).

`Oc1cccc(O)c1`: the AC50 in assay [4] is 18 µM (active); in assay [2], 52.9 µM (active). Further, the result in assay [3], in assay [5], in assay [6] and in [7] was inactive.

In the case of `OCCC(F)(F)C(F)(F)C(F)(F)C(F)(F)C(F)(F)C(F)(F)F`, the outcome in [4], in [2], in assay [5], in assay [6] and in [7] was inactive. Moreover, in assay [3], the concentration at half-maximal activity (AC50) was 11.6 µM (active).

As to `CCCCCCCCC(=O)O`, the molecule was classed as inactive in [4], in assay [2], in assay [3] and in assay [7].

On to `O=[N+]([O-])c1ccc(O)cc1`, for which the result in [8], in [11], in [1], in assay [2], in assay [3] and in [7] was inactive.

On to `CCCCCCCCOC(=O)CCCCCCCCC(=O)OCCCCCCCC`, for which the result in assay [12], in assay [4], in assay [2], in assay [3], in [5] and in assay [7] was inactive.

In the case of `CC(C)(C)CC(C)(C)c1ccc(O)c(-n2nc3ccccc3n2)c1`, the outcome in assay [4], in [2] and in [3] was inactive. Besides, the AC50 is 35.7 µM (active) in assay [5]; 34.5 µM (active) in assay [6]; 75.6 µM (active) and 79 µM (active) in assay [7].

With `COC(=O)CCCCC(=O)OC`, the outcome in assay [2], in assay [3], in assay [6] and in [7] was inactive.

Take `C=C(C)C(=O)OCCC(F)(F)C(F)(F)C(F)(F)C(F)(F)C(F)(F)C(F)(F)F`: the result in assay [1], in assay [4], in assay [2], in assay [5], in assay [6] and in assay [7] was inactive. Moreover, the AC50 in assay [3] was 12.5 µM (active).

Take `CN1CCC[C@H]1c1cccnc1`: the result in assay [8], in assay [4], in [2] and in assay [3] was inactive.

Take `CCCCC(CC)COC(=O)CCCCC(=O)OCC(CC)CCCC` (stereo not given): the molecule was called inactive in assay [4], in [2], in [3], in assay [5], in assay [6] and in assay [7].

For the molecule `CCCCCCCCCCCCCCCS(=O)(=O)Oc1ccccc1`, the result in [4], in assay [2], in [3], in assay [5] and in assay [6] was inactive.

Regarding `c1ccc2c(c1)Cc1ccccc1-2`, the call in [4], in assay [2], in assay [3], in assay [5] and in assay [7] was inactive.

(Values after PubChem BioAssay (EPA / NIEHS).)
